Screening data from PubChem BioAssay.
Most compounds without a hit are left out; they make up all but 0.64% or so of the library.
IL2 activator – activates IL-2 in a cell-based reporter assay; IL-2 activation reporter assay, cell-based qHTS; stimulated with anti-CD3/CD4/CD28 beads; in transgenic mouse T cells; activation, % (series mostly up to about 46 µM); hit rate 0.065% among 360,000; in the data active means activation above about 50%; further: 0% is about no effect
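Unstimulated transgenic mouse T cells, 750 per well, received compound and, after 60 minutes, anti-CD3/anti-CD4 bead plus anti-CD28 stimulation. EGFP and DsRed were quantified after 18 hours.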
EPAC2 antag – EPAC2 (human) antagonism. Q8WZA2. EPAC2 GEF exchange of Rap1B-BODIPY-GDP, fluorescence. Potency, µM (titrated, usually from 114 µM), for inactives: top-dose activity, negative = inhibition, usual class: inhibitors. hit rate 0.18% among 360,000. AID 720708; further: potency means the concentration at half of the fitted maximal effect; on the % scale 0 is the no-effect control and ±100 the full control effect; nearly all actives have a fitted effect of over 45% in size
Target sequence (Q8WZA2 whole entry, looked up): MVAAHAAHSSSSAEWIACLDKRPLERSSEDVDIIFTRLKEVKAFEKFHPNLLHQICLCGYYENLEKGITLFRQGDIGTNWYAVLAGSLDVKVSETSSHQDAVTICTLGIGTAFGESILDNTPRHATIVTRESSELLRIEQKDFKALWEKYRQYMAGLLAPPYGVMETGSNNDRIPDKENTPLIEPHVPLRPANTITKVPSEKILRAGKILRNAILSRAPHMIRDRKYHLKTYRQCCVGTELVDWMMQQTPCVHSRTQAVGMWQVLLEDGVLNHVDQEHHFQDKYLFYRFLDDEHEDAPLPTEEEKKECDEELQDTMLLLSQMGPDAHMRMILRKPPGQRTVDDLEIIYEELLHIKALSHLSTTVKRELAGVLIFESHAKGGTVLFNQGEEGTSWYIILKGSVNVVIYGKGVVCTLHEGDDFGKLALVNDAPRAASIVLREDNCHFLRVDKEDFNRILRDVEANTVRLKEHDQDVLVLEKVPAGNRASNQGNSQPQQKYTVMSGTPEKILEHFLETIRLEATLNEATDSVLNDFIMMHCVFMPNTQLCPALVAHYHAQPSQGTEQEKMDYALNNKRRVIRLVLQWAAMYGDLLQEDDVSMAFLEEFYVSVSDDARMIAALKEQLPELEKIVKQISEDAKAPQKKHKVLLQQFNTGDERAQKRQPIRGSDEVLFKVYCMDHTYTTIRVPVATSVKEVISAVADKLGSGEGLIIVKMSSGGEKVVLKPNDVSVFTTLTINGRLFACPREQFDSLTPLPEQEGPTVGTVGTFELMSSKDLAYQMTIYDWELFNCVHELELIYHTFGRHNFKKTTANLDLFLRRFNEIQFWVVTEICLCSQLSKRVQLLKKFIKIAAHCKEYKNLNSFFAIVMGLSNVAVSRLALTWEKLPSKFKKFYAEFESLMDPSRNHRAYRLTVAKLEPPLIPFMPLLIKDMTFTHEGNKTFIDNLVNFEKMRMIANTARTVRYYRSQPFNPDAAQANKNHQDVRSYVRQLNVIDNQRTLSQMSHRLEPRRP
PKM2 activator – PKM2 (human) enzyme activation | P14618 | purified PKM2, Kinase-Glo ATP luminescence, activation; response scale: 0% is enzyme alone, no compound | Potency, µM (doses to about 57.5 µM), for the others: top-dose activation, hits mostly activators | hit rate 0.34% among 260,000; further: potency means the concentration at half of the fitted maximal effect; on the % scale 0 is the no-effect control and ±100 the full control effect; nearly all actives have a fitted effect of over 55% in size
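Purified hPK-M2 (>95%) run at intermediate activity with 0.1 mM ADP and 0.5 mM PEP in 50 mM imidazole pH 7.2, KCl, MgCl2; 1 h room temperature. ATP formed read by Kinase-Glo luminescence; normalized to uninhibited and no-enzyme controls.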
EPAC2 agonist – EPAC2 (human) agonism | Q8WZA2 | EPAC2 activation, biochemical qHTS; response scale: 100% = 6.5 mM cAMP response | Potency, µM (doses to about 154 µM), inactives show at the top dose activation, usual class: activators | hit rate 0.079% among 360,000; further: potency means the concentration at half of the fitted maximal effect; nearly all actives have a fitted effect of over 50% in size
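Each well held 100 nM EPAC2, 250 nM RAP1B-BODIPY-GDP and 50 uM GDP. Fluorescence, read at 5-min intervals to 30 min, was referenced to a 6.5 mM cAMP positive control.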
EPAC1 antagonist – blocks human EPAC1 exchange factor; O95398; EPAC1 GEF assay, Rap1b-BODIPY-GDP exchange fluorescence; Potency, µM (highest dose often 115 µM), for inactives: at the highest dose activity change, negative = inhibition, usual class: inhibitors; hit rate 0.14% among 360,000; AID 720709;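 further: potency means the concentration at half of the fitted maximal effect; plate controls were vehicle for no effect and positive control for full effect; nearly all actives have a fitted effect of over 50% in size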
EPAC1 agonist – activates human EPAC1 exchange factor; O95398; EPAC1 agonist qHTS, biochemical assay; response scale: 100% = response to 6.5 mM cAMP; Potency, µM (top dose mostly 154 µM), for inactives: top-dose activation, hits mostly activators; hit rate 0.073% among 360,000; further: potency means the concentration at half of the fitted maximal effect; nearly all actives have a fitted effect of over 60% in size
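Nucleotide exchange assay: 100 nM EPAC1 with 250 nM Rap1B loaded with BODIPY-GDP and 50 uM GDP, room temperature. Fluorescence (480/540 nm) read every 5 min for 30 min; signal change normalized to 6.5 mM cAMP as full agonist.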
* = called active by the depositor; [ ] = remark or other dose. Unless noted, the call rests on the fitted dose curve; in most records, active means well fitted curve in the direction sought with a large enough effect; inconclusive means small, poorly fitted or top-dose-only effect, or another doubt; inactive means no such curve, though single readings can be large; an effect the other way counts as inactive or inconclusive.

Results for O=S(=O)(c1ccccc1F)N1CCN(c2nc3ccccc3s2)CC1 ?
IL2 activator: -1; EPAC2 antag: -8%; PKM2 activator: -8%; EPAC2 agonist: -2%; EPAC1 antagonist: 3%; EPAC1 agonist: 11%

Results for Cc1ccc(CNC(=O)Nc2cccs2)cc1 ?
IL2 activator: 0; EPAC2 antag: -14%[57.1 µM]; PKM2 activator: 25µM*; EPAC2 agonist: 0%; EPAC1 antagonist: 11%; EPAC1 agonist: -6%

What do the screens show for `CN(C)c1ccc(/C=C2\SC(=S)N(Nc3ncc(C(F)(F)F)cc3Cl)C2=O)cc1`?
IL2 activator: 20; EPAC2 antag: 66%; PKM2 activator: -2%; EPAC2 agonist: 112µM*; EPAC1 antagonist: 35%; EPAC1 agonist: 112µM*

Results for O=C(O)c1cccc(CN2C(=O)c3ccccc3C2=O)c1 ?
IL2 activator: 1; EPAC2 antag: 3%; EPAC2 agonist: 15%; EPAC1 antagonist: -21%; EPAC1 agonist: -1%

Results for CCN(CC)c1ccc(/C=C(\C#N)C(=O)NCc2ccccc2)cc1 ?
IL2 activator: 14; EPAC2 antag: 28%; PKM2 activator: 9%; EPAC2 agonist: 8%; EPAC1 antagonist: -2%; EPAC1 agonist: 100µM*

What do the screens show for `Cc1cc2c(cc1S(=O)(=O)Nc1cccc(F)c1)n(C)c(=O)c(=O)n2C`?
IL2 activator: -4; EPAC2 antag: 3%; PKM2 activator: 2µM*; EPAC2 agonist: 3%; EPAC1 antagonist: -2%; EPAC1 agonist: 8%

What do the screens show for `Cc1ccc(S(=O)(=O)N2CCN(C(=O)Cc3ccccc3)CC2)cc1C`?
IL2 activator: 0; EPAC2 antag: -6%; EPAC2 agonist: 14%; EPAC1 antagonist: -10%; EPAC1 agonist: 3%

How did O=C(c1ccc(NS(=O)(=O)c2cccc3cccnc23)cc1)N1CCOCC1 do in these assays?
IL2 activator: 0; EPAC2 antag: -3%; EPAC2 agonist: 8%; EPAC1 antagonist: -11%; EPAC1 agonist: 4%

What do the screens show for `CC(=O)Oc1c(Sc2ccccc2[N+](=O)[O-])c(C)nn1C(C)(C)C`?
IL2 activator: 0; EPAC2 antag: 50µM*; EPAC2 agonist: 8%; EPAC1 antagonist: inconclusive; EPAC1 agonist: 10%

What do the screens show for `CCOC(=O)C1C(c2ccccc2)C(C(=O)OCC)S(=O)(=O)C(CCN(CC)CC)S1(=O)=O` (configuration not stated)?
IL2 activator: 0; EPAC2 antag: 9%; PKM2 activator: -1%; EPAC2 agonist: 2%; EPAC1 antagonist: -9%; EPAC1 agonist: 2%

How did COc1cccc(NC(=O)CSc2ccc(-c3ccco3)nn2)c1 do in these assays?
IL2 activator: -2; EPAC2 antag: 6%; PKM2 activator: 3.2µM*; EPAC2 agonist: 11%; EPAC1 antagonist: 5%; EPAC1 agonist: -1%

How did CCCS(=O)(=O)NC(=O)C1(C)CCN(C(=O)c2cccnc2Oc2ccccc2)C1 (configuration not stated) do in these assays?
IL2 activator: 0; EPAC2 antag: 8%; EPAC2 agonist: 7%; EPAC1 antagonist: 7%; EPAC1 agonist: -11%

What do the screens show for `N#Cc1c(NC(=O)c2ccccc2Cl)n(Cc2ccccc2)c2nc3ccccc3nc12`?
IL2 activator: 0; EPAC2 antag: 45µM*; PKM2 activator: 13%; EPAC2 agonist: -15%; EPAC1 antagonist: 35µM*; EPAC1 agonist: -7%

What do the screens show for `CCOC(=O)c1c(N2C(=O)Nc3cc(Cl)c(Cl)cc3N2O)sc2c1CCCCC2`?
IL2 activator: -1; EPAC2 antag: -29%[57.1 µM]; PKM2 activator: -1%; EPAC2 agonist: -19%; EPAC1 antagonist: 50µM*; EPAC1 agonist: -12%

Results for Cc1ccc(OCCOCCn2cnc3ccccc3c2=O)c([N+](=O)[O-])c1 ?
IL2 activator: 0; EPAC2 antag: 2%; PKM2 activator: 2%; EPAC2 agonist: -4%; EPAC1 antagonist: 8%; EPAC1 agonist: 3%

Results for CC(=O)Oc1ccccc1Cn1c(C)c(C(=O)NCc2cccc(Cl)c2)sc1=O ?
IL2 activator: 2; EPAC2 antag: 7%; EPAC2 agonist: -1%; EPAC1 antagonist: -23%; EPAC1 agonist: -15%

How did Cc1ccc(Oc2ccccc2NC(=O)CSCC(=O)Nc2cc(C)on2)cc1 do in these assays?
IL2 activator: 0; EPAC2 antag: -7%; EPAC2 agonist: 4%; EPAC1 antagonist: -13%; EPAC1 agonist: 112µM*

How did O=C(NNC(=O)c1c(O)c2ccccc2[nH]c1=O)c1ccccc1Br do in these assays?
IL2 activator: 1; EPAC2 antag: -3%; PKM2 activator: 0%; EPAC2 agonist: -4%; EPAC1 antagonist: 4%; EPAC1 agonist: 3%

Results for O=C(COC(=O)Cc1n[nH]c(=O)c2ccccc12)NNC(=O)c1ccc(Cl)cc1 ?
IL2 activator: 0; EPAC2 antag: 2%; EPAC2 agonist: -1%; EPAC1 antagonist: 2%; EPAC1 agonist: -2%

Results for O=S(=O)(NCCNc1nccc(C(F)(F)F)n1)c1ccccc1 ?
IL2 activator: -1; EPAC2 antag: -24%; PKM2 activator: 18µM*; EPAC2 agonist: -14%; EPAC1 antagonist: inconclusive; EPAC1 agonist: -10%

What do the screens show for `O=C(O)c1ccc(N/N=C/c2c(F)cccc2Cl)cc1`?
IL2 activator: -4; EPAC2 antag: 40µM*; EPAC2 agonist: -7%; EPAC1 antagonist: 11%; EPAC1 agonist: -7%

What do the screens show for `Cc1ccc(NC2C(=O)NC(=O)NC2=O)cc1`?
IL2 activator: 2; EPAC2 antag: inconclusive; EPAC2 agonist: 14%; EPAC1 antagonist: 79µM*; EPAC1 agonist: -7%

What do the screens show for `CC(C)n1c(O)c(N=Nc2ccc(Cl)nn2)c2ccccc21`?
IL2 activator: 88*; EPAC2 antag: 27%; PKM2 activator: 8%; EPAC2 agonist: -3%; EPAC1 antagonist: 14%; EPAC1 agonist: -2%

Results for O=C(CSc1cccc2cccnc12)Nc1ccc(S(=O)(=O)N2CCOCC2)cc1 ?
IL2 activator: -1; EPAC2 antag: 1%; PKM2 activator: 25µM*; EPAC2 agonist: 8%; EPAC1 antagonist: -11%; EPAC1 agonist: 16%

Results for c1ccc(-n2nnnc2-n2ccnc2)cc1 ?
IL2 activator: 0; EPAC2 antag: -1%; PKM2 activator: -7%; EPAC2 agonist: 10µM*; EPAC1 antagonist: -15%; EPAC1 agonist: -5%

Results for CCCCn1c(=O)[nH]c(=O)c2c1nc(-c1ccc(-c3ccccc3Br)o1)n2CCOC ?
IL2 activator: 0; EPAC2 antag: 10%; PKM2 activator: inconclusive; EPAC2 agonist: 0%[15.6 µM]; EPAC1 antagonist: -1%; EPAC1 agonist: 7%
